Key:
Test in all cases: log2 ratio of Biotin-Ahx-Ub-VS probe labelling (fragment/DMSO); higher = less target engagement (more negative = stronger competition), active = hit call of the paper (q ≤ 0.05, log2 ratio ≤ -1)
Conditions in all cases: compound concentration: 200 uM; treatment time: 3 h
[1] = target: USP34 (UniProt Q70CQ2)
Procedure, shortened: (§1)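 HEK293T lysate, 495 µg per sample in Tris/CHAPS/IGEPAL buffer with protease inhibitors, was treated in triplicate with fragment at 200 µM or vehicle for 3 h and then with Biotin-Ahx-Ub-VS at 0.5 µM final for 1 h. Labelled DUBs were NeutrAvidin-enriched, digested with LysC and trypsin, and run by diaPASEF LC-MS/MS. Spectronaut label-free quantities were global-median-normalised, and values are average log2 fragment/vehicle ratios by unpaired t-test on proteins with ≥2 unique peptides.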

[2] = target: T1, USP36 (UniProt Q9P275)
T1 sequence (whole entry): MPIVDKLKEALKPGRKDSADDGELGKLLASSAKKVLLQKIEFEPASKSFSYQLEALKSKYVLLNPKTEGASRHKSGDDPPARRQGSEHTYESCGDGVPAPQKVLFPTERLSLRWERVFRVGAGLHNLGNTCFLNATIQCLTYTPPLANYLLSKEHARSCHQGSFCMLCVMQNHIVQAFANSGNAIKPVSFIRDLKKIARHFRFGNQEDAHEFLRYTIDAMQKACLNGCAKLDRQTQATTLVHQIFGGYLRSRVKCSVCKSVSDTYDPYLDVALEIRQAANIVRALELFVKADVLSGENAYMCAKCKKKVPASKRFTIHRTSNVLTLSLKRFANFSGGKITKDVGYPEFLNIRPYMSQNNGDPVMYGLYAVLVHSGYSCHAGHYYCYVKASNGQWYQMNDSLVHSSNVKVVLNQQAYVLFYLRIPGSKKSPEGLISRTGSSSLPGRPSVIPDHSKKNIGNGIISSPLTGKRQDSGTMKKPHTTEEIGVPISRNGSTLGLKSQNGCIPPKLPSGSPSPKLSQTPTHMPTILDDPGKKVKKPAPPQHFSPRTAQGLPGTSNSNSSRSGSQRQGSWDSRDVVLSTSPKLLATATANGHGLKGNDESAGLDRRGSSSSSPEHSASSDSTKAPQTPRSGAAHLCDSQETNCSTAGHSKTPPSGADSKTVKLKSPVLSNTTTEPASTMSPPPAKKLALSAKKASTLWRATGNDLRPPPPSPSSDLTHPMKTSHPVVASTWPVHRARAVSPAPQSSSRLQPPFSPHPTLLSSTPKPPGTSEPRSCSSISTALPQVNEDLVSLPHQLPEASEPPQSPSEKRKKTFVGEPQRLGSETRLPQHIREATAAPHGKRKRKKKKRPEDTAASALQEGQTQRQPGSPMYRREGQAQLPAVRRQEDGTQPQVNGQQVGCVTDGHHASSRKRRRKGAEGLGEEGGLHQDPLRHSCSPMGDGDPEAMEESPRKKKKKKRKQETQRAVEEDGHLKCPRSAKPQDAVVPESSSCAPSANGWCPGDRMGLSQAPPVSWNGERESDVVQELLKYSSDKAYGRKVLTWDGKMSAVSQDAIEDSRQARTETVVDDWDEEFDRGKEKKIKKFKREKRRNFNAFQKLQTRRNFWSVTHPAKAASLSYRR
Procedure, shortened: as §1

[3] = target: T2, USP38 (UniProt Q8NB14)
T2 sequence (whole entry): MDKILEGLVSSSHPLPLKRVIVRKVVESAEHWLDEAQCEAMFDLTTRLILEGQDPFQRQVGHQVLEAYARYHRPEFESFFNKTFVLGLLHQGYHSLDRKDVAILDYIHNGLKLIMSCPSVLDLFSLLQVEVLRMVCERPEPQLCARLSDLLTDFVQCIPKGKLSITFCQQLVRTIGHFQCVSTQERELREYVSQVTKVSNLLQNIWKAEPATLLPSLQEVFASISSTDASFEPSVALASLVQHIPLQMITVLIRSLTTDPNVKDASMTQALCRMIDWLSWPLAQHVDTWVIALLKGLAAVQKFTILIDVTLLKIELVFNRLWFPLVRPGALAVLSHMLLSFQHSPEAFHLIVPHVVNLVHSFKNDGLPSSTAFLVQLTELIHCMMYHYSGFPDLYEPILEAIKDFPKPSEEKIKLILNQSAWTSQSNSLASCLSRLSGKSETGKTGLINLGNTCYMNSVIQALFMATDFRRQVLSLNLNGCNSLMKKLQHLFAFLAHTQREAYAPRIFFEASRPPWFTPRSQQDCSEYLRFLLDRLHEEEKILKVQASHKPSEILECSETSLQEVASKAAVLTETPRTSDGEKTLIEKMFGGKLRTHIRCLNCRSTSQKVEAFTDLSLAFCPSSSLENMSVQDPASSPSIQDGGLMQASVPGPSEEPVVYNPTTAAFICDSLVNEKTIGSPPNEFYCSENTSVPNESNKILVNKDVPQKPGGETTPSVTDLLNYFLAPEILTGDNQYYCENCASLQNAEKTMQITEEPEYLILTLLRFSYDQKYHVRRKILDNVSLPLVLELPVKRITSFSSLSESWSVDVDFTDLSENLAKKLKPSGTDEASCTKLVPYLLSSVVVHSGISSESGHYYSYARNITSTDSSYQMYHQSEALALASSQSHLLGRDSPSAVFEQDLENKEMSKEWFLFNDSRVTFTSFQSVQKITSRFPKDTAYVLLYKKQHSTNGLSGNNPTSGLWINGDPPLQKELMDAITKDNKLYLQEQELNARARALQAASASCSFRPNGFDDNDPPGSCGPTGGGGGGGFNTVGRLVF
Procedure, shortened: as §1

[4] = target: T3, USP39 (UniProt Q53GS9)
T3 sequence (whole entry): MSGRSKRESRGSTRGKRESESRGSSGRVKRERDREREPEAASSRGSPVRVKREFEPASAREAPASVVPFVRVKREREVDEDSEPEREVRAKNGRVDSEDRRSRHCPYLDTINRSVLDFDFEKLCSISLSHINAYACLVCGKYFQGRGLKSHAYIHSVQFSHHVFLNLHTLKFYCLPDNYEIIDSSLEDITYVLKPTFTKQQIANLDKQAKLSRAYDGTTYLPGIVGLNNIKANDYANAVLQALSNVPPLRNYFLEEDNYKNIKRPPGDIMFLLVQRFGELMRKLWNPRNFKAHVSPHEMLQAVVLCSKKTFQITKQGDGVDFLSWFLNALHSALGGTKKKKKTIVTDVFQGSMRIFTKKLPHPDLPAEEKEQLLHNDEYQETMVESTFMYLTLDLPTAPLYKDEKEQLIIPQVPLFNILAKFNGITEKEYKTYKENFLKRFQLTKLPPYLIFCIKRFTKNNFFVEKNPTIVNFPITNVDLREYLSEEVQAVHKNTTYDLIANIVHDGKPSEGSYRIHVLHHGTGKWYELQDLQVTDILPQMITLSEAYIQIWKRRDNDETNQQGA
Procedure, shortened: as §1

[5] = target: T4, USP4 (UniProt Q13107)
T4 sequence (whole entry): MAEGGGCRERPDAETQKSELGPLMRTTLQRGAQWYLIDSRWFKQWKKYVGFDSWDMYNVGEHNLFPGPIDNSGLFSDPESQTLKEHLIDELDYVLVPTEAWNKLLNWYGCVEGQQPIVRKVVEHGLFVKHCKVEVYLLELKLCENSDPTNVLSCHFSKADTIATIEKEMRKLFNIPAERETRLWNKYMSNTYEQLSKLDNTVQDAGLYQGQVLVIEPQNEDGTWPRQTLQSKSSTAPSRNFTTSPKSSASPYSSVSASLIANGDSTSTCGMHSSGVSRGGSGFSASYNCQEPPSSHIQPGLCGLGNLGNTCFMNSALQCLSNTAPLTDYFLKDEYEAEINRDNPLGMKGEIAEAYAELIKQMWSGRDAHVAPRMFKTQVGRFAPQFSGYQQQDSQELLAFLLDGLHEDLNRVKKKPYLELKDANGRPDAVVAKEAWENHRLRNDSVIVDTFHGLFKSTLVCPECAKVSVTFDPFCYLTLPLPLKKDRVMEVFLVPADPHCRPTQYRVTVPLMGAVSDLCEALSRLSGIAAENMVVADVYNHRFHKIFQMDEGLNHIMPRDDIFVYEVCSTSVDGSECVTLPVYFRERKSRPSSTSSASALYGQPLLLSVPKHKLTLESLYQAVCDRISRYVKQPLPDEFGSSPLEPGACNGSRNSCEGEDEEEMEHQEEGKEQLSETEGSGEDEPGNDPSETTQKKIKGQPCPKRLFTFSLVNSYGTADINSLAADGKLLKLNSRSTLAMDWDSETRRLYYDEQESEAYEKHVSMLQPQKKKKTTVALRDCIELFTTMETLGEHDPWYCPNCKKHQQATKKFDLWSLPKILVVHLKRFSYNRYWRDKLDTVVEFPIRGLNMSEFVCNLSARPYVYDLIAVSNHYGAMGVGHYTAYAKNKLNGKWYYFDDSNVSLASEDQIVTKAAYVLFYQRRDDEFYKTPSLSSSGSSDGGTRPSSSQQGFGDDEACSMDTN
Procedure, shortened: as §1

Measured: log2 ratio of Biotin-Ahx-Ub-VS probe labelling

Sequence of USP34 (Q70CQ2 whole entry, the tested form may be a part): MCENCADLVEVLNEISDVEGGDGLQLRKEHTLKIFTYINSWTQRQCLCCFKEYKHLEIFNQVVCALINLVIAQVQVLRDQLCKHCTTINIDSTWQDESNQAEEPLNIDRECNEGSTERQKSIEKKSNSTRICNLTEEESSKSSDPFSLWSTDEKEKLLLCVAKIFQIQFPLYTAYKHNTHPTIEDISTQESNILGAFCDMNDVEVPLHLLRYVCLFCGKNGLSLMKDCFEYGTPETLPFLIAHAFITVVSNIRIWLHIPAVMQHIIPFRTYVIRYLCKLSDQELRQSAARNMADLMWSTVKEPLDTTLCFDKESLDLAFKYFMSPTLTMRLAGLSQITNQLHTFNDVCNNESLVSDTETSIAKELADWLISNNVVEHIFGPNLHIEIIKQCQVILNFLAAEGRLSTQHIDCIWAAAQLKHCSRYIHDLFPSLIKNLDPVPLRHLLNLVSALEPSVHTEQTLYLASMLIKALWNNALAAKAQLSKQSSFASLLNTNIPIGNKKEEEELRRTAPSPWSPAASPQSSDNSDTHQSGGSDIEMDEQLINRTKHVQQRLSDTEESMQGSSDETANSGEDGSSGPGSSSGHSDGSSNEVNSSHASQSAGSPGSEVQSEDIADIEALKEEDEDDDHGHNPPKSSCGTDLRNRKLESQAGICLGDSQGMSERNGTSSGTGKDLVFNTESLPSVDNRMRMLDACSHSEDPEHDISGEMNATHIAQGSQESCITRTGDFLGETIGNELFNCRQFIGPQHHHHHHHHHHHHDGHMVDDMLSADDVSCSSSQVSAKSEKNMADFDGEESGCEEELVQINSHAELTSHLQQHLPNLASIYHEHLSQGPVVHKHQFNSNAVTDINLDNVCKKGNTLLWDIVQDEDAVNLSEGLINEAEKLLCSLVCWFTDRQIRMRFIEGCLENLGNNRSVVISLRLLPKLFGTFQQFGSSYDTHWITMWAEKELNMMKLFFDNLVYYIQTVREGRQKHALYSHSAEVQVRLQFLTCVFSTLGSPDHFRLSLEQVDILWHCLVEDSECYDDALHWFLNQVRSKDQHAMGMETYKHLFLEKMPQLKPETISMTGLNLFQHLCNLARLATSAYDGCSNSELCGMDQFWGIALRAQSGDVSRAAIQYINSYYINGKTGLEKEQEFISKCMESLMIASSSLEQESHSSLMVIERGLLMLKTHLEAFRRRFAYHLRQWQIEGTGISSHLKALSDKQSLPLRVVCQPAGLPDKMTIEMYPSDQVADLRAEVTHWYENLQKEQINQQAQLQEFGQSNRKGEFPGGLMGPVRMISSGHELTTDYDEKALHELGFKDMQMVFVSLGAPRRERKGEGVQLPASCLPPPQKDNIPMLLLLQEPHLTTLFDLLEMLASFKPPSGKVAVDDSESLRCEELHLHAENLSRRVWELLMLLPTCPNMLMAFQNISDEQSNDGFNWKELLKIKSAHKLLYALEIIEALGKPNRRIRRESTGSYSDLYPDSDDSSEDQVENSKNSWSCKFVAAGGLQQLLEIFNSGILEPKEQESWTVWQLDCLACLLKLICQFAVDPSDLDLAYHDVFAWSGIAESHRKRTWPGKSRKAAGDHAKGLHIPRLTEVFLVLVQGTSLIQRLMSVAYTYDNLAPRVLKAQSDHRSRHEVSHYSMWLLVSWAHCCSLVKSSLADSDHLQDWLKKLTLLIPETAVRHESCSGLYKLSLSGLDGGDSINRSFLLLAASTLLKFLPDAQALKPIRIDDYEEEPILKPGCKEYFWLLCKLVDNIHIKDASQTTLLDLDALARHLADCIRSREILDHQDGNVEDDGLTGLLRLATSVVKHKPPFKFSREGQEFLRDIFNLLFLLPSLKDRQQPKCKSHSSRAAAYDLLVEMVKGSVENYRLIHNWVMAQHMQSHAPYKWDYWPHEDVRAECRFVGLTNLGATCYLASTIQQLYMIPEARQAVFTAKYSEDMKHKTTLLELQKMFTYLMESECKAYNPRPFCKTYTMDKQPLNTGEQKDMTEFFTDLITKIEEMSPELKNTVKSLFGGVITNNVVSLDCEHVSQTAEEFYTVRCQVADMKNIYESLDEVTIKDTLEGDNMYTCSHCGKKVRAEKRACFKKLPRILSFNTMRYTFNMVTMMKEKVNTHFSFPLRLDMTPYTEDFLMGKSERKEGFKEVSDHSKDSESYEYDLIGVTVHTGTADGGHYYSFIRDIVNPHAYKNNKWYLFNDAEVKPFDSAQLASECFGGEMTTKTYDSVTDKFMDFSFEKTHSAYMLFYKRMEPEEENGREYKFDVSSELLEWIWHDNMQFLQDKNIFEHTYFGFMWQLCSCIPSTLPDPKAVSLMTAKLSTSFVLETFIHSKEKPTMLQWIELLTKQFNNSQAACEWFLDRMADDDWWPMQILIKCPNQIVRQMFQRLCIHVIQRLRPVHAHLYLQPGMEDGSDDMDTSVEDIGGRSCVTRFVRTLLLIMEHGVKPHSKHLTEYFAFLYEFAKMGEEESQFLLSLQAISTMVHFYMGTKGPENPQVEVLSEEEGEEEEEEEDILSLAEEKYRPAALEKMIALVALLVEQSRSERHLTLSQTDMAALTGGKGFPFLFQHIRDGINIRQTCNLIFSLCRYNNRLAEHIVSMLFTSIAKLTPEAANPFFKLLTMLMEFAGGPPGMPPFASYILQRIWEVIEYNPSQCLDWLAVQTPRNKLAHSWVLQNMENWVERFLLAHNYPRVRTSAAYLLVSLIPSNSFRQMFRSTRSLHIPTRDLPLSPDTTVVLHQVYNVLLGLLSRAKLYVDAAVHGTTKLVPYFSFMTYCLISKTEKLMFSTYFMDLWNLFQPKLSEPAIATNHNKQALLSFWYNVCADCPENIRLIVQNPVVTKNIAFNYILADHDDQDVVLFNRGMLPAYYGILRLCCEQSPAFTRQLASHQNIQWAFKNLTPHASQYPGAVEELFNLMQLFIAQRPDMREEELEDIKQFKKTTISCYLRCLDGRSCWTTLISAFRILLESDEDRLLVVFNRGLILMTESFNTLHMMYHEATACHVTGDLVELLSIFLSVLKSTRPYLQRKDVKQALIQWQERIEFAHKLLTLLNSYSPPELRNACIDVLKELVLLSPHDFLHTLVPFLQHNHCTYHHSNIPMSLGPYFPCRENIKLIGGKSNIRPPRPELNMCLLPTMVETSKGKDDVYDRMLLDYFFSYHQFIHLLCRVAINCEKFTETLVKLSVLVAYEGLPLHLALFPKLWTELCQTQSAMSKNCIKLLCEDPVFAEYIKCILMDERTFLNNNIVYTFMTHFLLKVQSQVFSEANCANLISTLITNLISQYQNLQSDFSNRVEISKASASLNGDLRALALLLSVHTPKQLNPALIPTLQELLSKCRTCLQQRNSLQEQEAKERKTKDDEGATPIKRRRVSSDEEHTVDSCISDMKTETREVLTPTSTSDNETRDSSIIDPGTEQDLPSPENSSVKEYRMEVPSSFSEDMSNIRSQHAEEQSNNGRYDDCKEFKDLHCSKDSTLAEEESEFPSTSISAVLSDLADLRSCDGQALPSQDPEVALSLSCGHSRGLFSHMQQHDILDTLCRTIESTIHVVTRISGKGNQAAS

O=C(CCl)N1CCCC2CCCCC21 (stereo not given)
inactive: [1] -0.14 | [2] -0.176 | [3] -0.0442 | [4] -0.107 | [5] -0.14

— the supplement of paper PMC11732987, “Enantioselective OTUD7B fragment discovery through chemoproteomics screening and high-throughput optimisation” (Communications Chemistry, 2025)
